Data on 11 molecules can be found in PubChem BioAssay (NCI).

Some test systems named below: MDA-MB-231 breast; HT29 colon; LOX IMVI melanoma; OVCAR-5 ovarian; OVCAR-4 ovarian; IGROV1 ovarian; OVCAR-3 ovarian; HS 578T breast; NCI/ADR-RES ovarian; T-47D breast; MDA-MB-435 melanoma; SW-620 colon; MCF7 breast; HCT-116 colon; HCC-2998 colon; KM12 colon; SK-OV-3 ovarian; BT-549 breast.
What all share (test): NCI-60 one-dose screen, 48 h (100 = growth as untreated, 0 = no growth, -100 = all killed)
Common to all, as to settings: 10 µM

Each structure is given as a SMILES string. Compounds without any hit were thinned out: in the full panel of roughly 83,000, 20% have a hit.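 How to read the values: 0–100, growth inhibition (40 = 60% inhibited); 0, no net growth; -100 to 0, cell death (-40 = 40% of starting cells died; -100 = all dead).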 Values without a mark were called inactive. The source made the active and inactive calls. The calls were made as follows: active = growth percent below 10; inactive = the rest.

With `CC1[C@H]2[C@H](C[C@H]3[C@@H]4CC=C5c6sc(Nc7cccc(Cl)n7)nc6CC[C@]5(C)[C@H]4CC[C@@]32C)O[C@]12CC[C@@H](C)CO2` (some centres not stated), the growth in the assay with MDA-MB-231 breast was 82.4%; in the assay on HT29 colon, 100%; in the assay with LOX IMVI melanoma, 79.6%; in the assay with OVCAR-5 ovarian it was 113%; in the assay with OVCAR-4 ovarian, 104%; in the assay on IGROV1 ovarian, 99.2%. The growth with OVCAR-3 ovarian is 93.7%; in the assay with HS 578T breast, 106%; with NCI/ADR-RES ovarian it was 94%; in the assay on T-47D breast it was 68%; in the assay on MDA-MB-435 melanoma, 75.8%; with SW-620 colon, 104%. Besides, the growth was -66.6% (active) in the assay on MCF7 breast, 76.3% with HCT-116 colon, 102% in the assay on HCC-2998 colon and 84.9% in the assay on KM12 colon.

With `O=[N+]([O-])c1cccc(-c2nnc3c(/C=C/c4ccccc4O)nc4ccccc4n23)c1`, the growth is 72.2% in the assay with MDA-MB-231 breast; 48.6% in the assay with HT29 colon; 81.4% in the assay on OVCAR-5 ovarian; 68.4% in the assay with OVCAR-4 ovarian; 75.7% with SK-OV-3 ovarian; 69.1% in the assay with OVCAR-3 ovarian. Besides, the growth with HS 578T breast was 30.7%; in the assay on NCI/ADR-RES ovarian it was 57.5%; in the assay with BT-549 breast, 62.6%; with MDA-MB-435 melanoma, 40.7%; in the assay on SW-620 colon, 41.7%; with MCF7 breast, 22.1%. Moreover, the values for the growth in the assay with HCT-116 colon, in the assay with HCC-2998 colon and in the assay on KM12 colon were 56.4%, 53.8% and 37.5%, respectively.

Consider `CCOC(=O)C1=C(N)N(c2ccc(C)cc2)C2=C(C(=O)CC(C)(C)C2)C1c1ccccc1Br` (configuration not stated), for which the growth in the assay with MDA-MB-231 breast was 93.4%; in the assay on OVCAR-5 ovarian, 97.5%; with OVCAR-4 ovarian, 83.2%; in the assay on IGROV1 ovarian it was 110%; with OVCAR-3 ovarian it was 84.9%; with HS 578T breast, 99.5%. For the same molecule, the growth was 95.7% in the assay with NCI/ADR-RES ovarian; 82.6% in the assay with MDA-MB-435 melanoma; 46% with SW-620 colon; 56.6% in the assay on MCF7 breast; 40.6% in the assay with HCT-116 colon; 89.4% in the assay with HCC-2998 colon. The growth with KM12 colon is 83.8%.

Regarding `COc1ccccc1-n1cc(C#N)c(N)c1C(=O)c1ccc(Cl)cc1Cl`, the growth was 46.4% in the assay with MDA-MB-231 breast; 49.9% in the assay with OVCAR-5 ovarian; 61% in the assay with OVCAR-4 ovarian; 17.8% with OVCAR-3 ovarian; -2.89% (active) in the assay with HS 578T breast; 16.4% in the assay with NCI/ADR-RES ovarian. Also, the growth in the assay with T-47D breast is 28.5%; in the assay with BT-549 breast, 31.4%; with MDA-MB-435 melanoma, -38.3% (active); in the assay with SW-620 colon, 25%; in the assay on MCF7 breast, 16.4%; with HCT-116 colon, 36.6%. Further, the growth is 58.5% in the assay on HCC-2998 colon and 22.9% in the assay with KM12 colon.

With `O=C(c1ccccc1)c1ccc2nc(-c3ccccc3Br)[nH]c2c1`, the growth in the assay on MDA-MB-231 breast was -8.52% (active); with HT29 colon it was -71.3% (active); in the assay on OVCAR-5 ovarian it was -65.8% (active); in the assay on OVCAR-4 ovarian it was -54.8% (active); in the assay with OVCAR-3 ovarian, -80.3% (active); with HS 578T breast it was 29%. The growth in the assay with NCI/ADR-RES ovarian is 0.18% (active); in the assay on MDA-MB-435 melanoma, -21% (active); in the assay on SW-620 colon it was -17.9% (active); in the assay on MCF7 breast, -6.39% (active); in the assay with HCT-116 colon it was -38.8% (active); in the assay with HCC-2998 colon, -96.3% (active). The growth with KM12 colon was -44.2% (active).

For `O=C(CN1CCN(c2ncnc3c2cnn3-c2ccccc2)CC1)Nc1ccc(Cl)cc1`, the growth in the assay on MDA-MB-231 breast is 63.3%; with LOX IMVI melanoma, 39.9%; in the assay with OVCAR-5 ovarian it was 85.6%; in the assay with OVCAR-4 ovarian, 44.5%; in the assay with SK-OV-3 ovarian it was 79.2%; in the assay with IGROV1 ovarian, 48%. Besides, the growth in the assay with OVCAR-3 ovarian is 51.8%; in the assay on HS 578T breast it was 64.6%; with NCI/ADR-RES ovarian, 48%; in the assay on T-47D breast, 26.7%; with BT-549 breast, 39.1%; with MDA-MB-435 melanoma, 47%. Further, the growth is 78.4% in the assay with SW-620 colon; 27.6% with MCF7 breast; 51.8% in the assay with HCT-116 colon; 55.8% with HCC-2998 colon; 53.1% in the assay with KM12 colon.

For `C#C[C@]1(O)CC[C@H]2[C@@H]3CC=C4c5sc(Nc6ccc(C(F)(F)F)cn6)nc5CC[C@]4(C)[C@H]3CC[C@@]21C`, the growth was -34.2% (active) with MDA-MB-231 breast; -31.8% (active) with HT29 colon; 9.25% (active) in the assay on OVCAR-5 ovarian; 20% with OVCAR-4 ovarian; -35.8% (active) in the assay on OVCAR-3 ovarian; -6.11% (active) with HS 578T breast. The growth in the assay with NCI/ADR-RES ovarian is -19.9% (active); in the assay with MDA-MB-435 melanoma, 1.17% (active); in the assay on SW-620 colon, -32.8% (active); in the assay on MCF7 breast, -28.7% (active); in the assay with HCT-116 colon, -66.9% (active); in the assay on HCC-2998 colon, 4.01% (active). The growth in the assay with KM12 colon was -16.5% (active).

Turning to `Nc1nnc(-c2c[nH]c3ncc(Br)cc23)c(-c2c[nH]c3ccc(Br)cc23)n1`, the growth in the assay with MDA-MB-231 breast is 65%; in the assay with HT29 colon it was 30.9%; with LOX IMVI melanoma it was 37.6%; with OVCAR-5 ovarian, 62.1%; in the assay on OVCAR-4 ovarian, 47.7%; in the assay on SK-OV-3 ovarian it was 66.6%. The growth in the assay with IGROV1 ovarian was 36.5%; in the assay on OVCAR-3 ovarian, 4.38% (active); in the assay on HS 578T breast, 24.7%; in the assay with NCI/ADR-RES ovarian, 52.9%; in the assay with BT-549 breast, 6.94% (active); in the assay on MDA-MB-435 melanoma, 22.4%. Moreover, the growth was 20.2% in the assay with SW-620 colon; 15.7% with MCF7 breast; 22.1% in the assay with HCT-116 colon; 75.7% in the assay on HCC-2998 colon; 37.5% in the assay on KM12 colon.

In the case of `COc1ccc(OC)c(-n2cc(C#N)c(N)c2C(=O)c2ccc(Cl)cc2Cl)c1`, the growth is 64.2% in the assay on MDA-MB-231 breast; 74.4% with OVCAR-5 ovarian; 86.2% with OVCAR-4 ovarian; 49.7% in the assay with SK-OV-3 ovarian; 53.3% in the assay with IGROV1 ovarian; 23.5% in the assay with OVCAR-3 ovarian. Further, the growth with HS 578T breast was 38.6%; in the assay on NCI/ADR-RES ovarian it was 30.4%; in the assay with MDA-MB-435 melanoma, -37.1% (active); in the assay on SW-620 colon, 26.8%; with MCF7 breast, 16.1%; with HCT-116 colon it was 29.4%. Besides, the growth in the assay with HCC-2998 colon was 64.8%; in the assay with KM12 colon, 27.4%.

`O=C(c1ccc(Cl)cc1)C(c1c[nH]c2ccccc12)c1c[nH]c2ccccc12`: the growth in the assay with MDA-MB-231 breast is 3.98% (active); with HT29 colon, -71.1% (active); in the assay on LOX IMVI melanoma, -85.1% (active); in the assay on OVCAR-5 ovarian, -60.7% (active); with OVCAR-4 ovarian, 7.15% (active); with SK-OV-3 ovarian it was 57.2%. Further, the growth with IGROV1 ovarian is -19.4% (active); in the assay with OVCAR-3 ovarian, -84% (active); in the assay on HS 578T breast, 27.2%; in the assay on NCI/ADR-RES ovarian, 11%; in the assay with MDA-MB-435 melanoma it was -68.6% (active); in the assay on SW-620 colon it was -52.6% (active). The growth is -69.3% (active) with MCF7 breast, -91.4% (active) in the assay on HCT-116 colon, -89.6% (active) in the assay with HCC-2998 colon and -5.68% (active) in the assay on KM12 colon.

`COc1cc2oc(-c3cccc(C(=O)Nc4ccc(Cl)cc4)c3)cc(=O)c2c(OCCNC(=O)[C@@H](N)CO)c1OC`: the growth with MDA-MB-231 breast was 3.78% (active); in the assay on OVCAR-5 ovarian, 60.9%; in the assay on OVCAR-4 ovarian, 86.7%; in the assay with SK-OV-3 ovarian it was 115%; in the assay with OVCAR-3 ovarian, 89.5%; in the assay on HS 578T breast, 53.8%. Also, the growth in the assay on NCI/ADR-RES ovarian was 102%; in the assay on T-47D breast, 31.3%; with MDA-MB-435 melanoma it was 15.7%; with SW-620 colon, -37.7% (active); in the assay on MCF7 breast, -51.8% (active); with HCT-116 colon, 23.6%. Besides, the results for the growth with HCC-2998 colon and with KM12 colon were 20.5% and 35.2%, respectively.
